Source: PubChem (Broad Institute)
Many of the other results were omitted from the sample, so hits are more common in it than they were.
ID4 binder – ID4 (human) binding. P47928. small molecule microarray, Flag-ID4 binding, fluorescence F/B. calls only. 31,000 tested, 1.2% active; call rule not given here;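 further: a binder raises fluorescence above local background on the spot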
Target sequence (P47928 whole entry, looked up): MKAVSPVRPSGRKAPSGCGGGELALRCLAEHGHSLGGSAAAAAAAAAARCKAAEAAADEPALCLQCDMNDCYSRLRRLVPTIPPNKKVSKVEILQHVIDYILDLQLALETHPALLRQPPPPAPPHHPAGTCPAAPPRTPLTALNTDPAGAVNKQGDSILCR
* marks the source's active call; other numbers are inactive results; i = inactive; + = active, no number.

SMILES	ID4 binder
COCCOC(=O)N1C(=O)[C@@]2(c3ccccc31)[C@H](c1ccccc1OCCO)N1[C@H](c3ccccc3)[C@H](c3ccccc3)OC(=O)[C@H]1[C@@H]2C(N)=O	+
COC(=O)c1cccc(-n2c(CCC(=O)O)ccc2-c2ccc(C)cc2)c1	i
COc1ccc(C(C)C)cc1S(=O)(=O)n1cnc2cc(C)c(C)cc21	i
CCN(CC(=O)Nc1ccc(I)cc1)S(=O)(=O)c1ccc(Cl)cc1	i
COc1cc2nccc(Oc3ccc(NC(=O)Nc4ccc(F)cc4F)c(F)c3)c2cc1OC	+
Cc1occc1-c1nnc2sc(-c3ccc(-c4ccccc4[N+](=O)[O-])o3)nn12	i
Cn1c(NCCCN)nc2c1c(=O)n(Cc1ccccc1Cl)c(=O)n2C	+
COC(=O)C1=CO[C@@H](O[C@@H]2O[C@H](CO)[C@@H](O)[C@H](O)[C@H]2O)[C@H]2[C@@H]1C=CC21C=C([C@H](C)OC(=O)/C=C/c2ccc(O)cc2)C(=O)O1 (stereo not given in full)	i
O=C(C1=C[C@@H](c2ccc(C(F)(F)F)cc2)C[C@@H](OCCCCO)O1)N1CCN(Cc2ccc3c(c2)OCO3)CC1	i
COC(=O)c1ccc(NC(=O)CSc2nncc3ccccc23)cc1	i
Cc1ccc(NC(=O)C(C)Sc2nccc(C)n2)cc1 (stereo not given)	i
C=C1C(=O)O[C@H]2C[C@H](C)[C@@H]3CC(=O)C(C)=C3C[C@H]12	i
C[C@@H]1CN([C@H](C)CO)C(=O)c2cc(NS(C)(=O)=O)ccc2O[C@H]1CN(C)Cc1ccccc1	i
CN/C(=C/[N+](=O)[O-])NCCSCc1csc(CN(C)C)n1	+
CC(CCC(=O)NCC(=O)O)C1CCC2C3CCC4CC(O)CCC4(C)C3CC(O)C12C (stereo not given)	i
O=C(O)c1cccc(CSc2nnc(-c3ccncc3)o2)c1	i
CNC[C@H]1Oc2ccc(NS(C)(=O)=O)cc2C(=O)N([C@H](C)CO)C[C@@H]1C	+
C[C@@H]1CN([C@H](C)CO)C(=O)c2cc(-c3cccc(C(=O)N(C)C)c3)cnc2O[C@H]1CN(C)C	+
CNC[C@@H]1Oc2ccc(NS(=O)(=O)c3cccs3)cc2CC(=O)N([C@H](C)CO)C[C@@H]1C	i
COc1ccc(OC)c(NC(=O)CN2CCC(C(N)=O)(N3CCCCC3)CC2)c1	i
C[C@@H]1CN([C@@H](C)CO)C(=O)c2cc(-c3ccc(C(=O)N(C)C)cc3)cnc2O[C@@H]1CN(C)C	i
CCN(CC)C(=O)Oc1c(Br)cc(Br)c2ccc(C)nc12	i
CNC[C@@H]1Oc2ccc(NC(=O)Nc3ccc(F)cc3)cc2C(=O)N([C@H](C)CO)C[C@@H]1C	i
COc1cccc(CNc2nc3nc(C)c(Cc4ccccc4)c(=O)n3[nH]2)c1	+
C[C@H]1CCCCO[C@H](CN(C)C(=O)Nc2ccccc2)[C@@H](C)CN([C@@H](C)CO)C(=O)c2cc(NS(C)(=O)=O)ccc2O1	i
SMILES	ID4 binder
COC(=O)c1c(NC(=S)NCc2ccco2)sc2c1CCC2	i
COc1cccc(OCC(=O)Nc2cccc(-c3nnc(-c4ccccc4)o3)c2)c1	i
C[C@@H]1CN([C@H](C)CO)C(=O)c2cc(-c3ccc(C#N)cc3)cnc2O[C@H]1CN(C)Cc1ccncc1	+
CNC[C@@H]1Oc2ccc(NS(C)(=O)=O)cc2C(=O)N([C@@H](C)CO)C[C@H]1C	+
COc1ccccc1OCC(=O)Nc1ccc(-c2nc3ccc(C)cc3[nH]2)cc1	i
Cc1cccnc1NCC(O)COc1ccccc1 (stereo not given)	+
CCn1c(SCC(=O)Nc2cc(Cl)ccc2Cl)nnc1-c1ccccc1OC	i
CNC[C@@H]1OCCCC[C@@H](C)Oc2ccc(NS(=O)(=O)c3cccs3)cc2C(=O)N([C@H](C)CO)C[C@@H]1C	i
Cc1ccc(S(=O)(=O)N2CCN(Cc3ccc(OCCO)cc3)CC2)cc1	i
CCCN(C)C[C@H]1OCc2cn(nn2)CCCC(=O)N([C@H](C)CO)C[C@H]1C	+
N=c1ncn(Cc2ccccc2)c2nc(SCC(=O)O)[nH]c12	i
Cn1c(=O)c2c(nc(NCCN)n2Cc2ccc(Cl)cc2)n(C)c1=O	i
CC(=O)c1ccc(-n2c(CCC(=O)O)ccc2-c2ccc(F)cc2)cc1	i
Cc1cccc(OCC(O)CNC(C)(C)CO)c1C (stereo not given)	i
Cc1c(C(=O)C2C(=O)C(=O)N(Cc3cccnc3)C2c2ccccn2)cnn1-c1ccccc1 (stereo not given)	+
C[C@@H]1CN([C@H](C)CO)C(=O)c2cc(NS(C)(=O)=O)ccc2O[C@@H](C)CCCCO[C@H]1CN(C)Cc1ccccc1	i
O=C(CCCC(=O)Nc1ccccc1)Nc1ccccc1	i
Nc1cc(N)nc(SCc2n[nH]c(=S)n2-c2ccccc2)n1	i
COC(=O)c1cc(OC)c(OC)cc1NC(=O)CN1CCCCC1	i
CN(c1ccc(OCC(=O)O)cc1)S(=O)(=O)c1ccc(F)cc1	i
Cc1ccc(C)c(NC(=O)CCn2cnc3ccccc3c2=O)c1	i
CC1CC[C@@]2(OC1)O[C@H]1CC3C4CC=C5C[C@@H](O[C@@H]6O[C@H](CO)[C@@H](O[C@@H]7O[C@@H](C)[C@H](O)[C@@H](O)[C@H]7O)[C@H](O)[C@H]6O[C@@H]6O[C@@H](C)[C@H](O)[C@@H](O)[C@H]6O)CC[C@]5(C)C4CC[C@]3(C)[C@@]1(O)[C@@H]2C (stereo not given in full)	i
Cc1cc(C)c(OCC(=O)Nc2cccc(NC(=O)c3ccccc3C)c2)c(Br)c1	i
Cc1ccc(C(=O)NC(=O)CSc2n[nH]c(N)n2)cc1	i
C[C@@H]1CN([C@@H](C)CO)C(=O)c2cc(NS(C)(=O)=O)ccc2O[C@H]1CN(C)C(=O)Nc1ccccc1	i
SMILES	ID4 binder
CNC[C@H]1Oc2ccc(NS(=O)(=O)c3cccs3)cc2CC(=O)N([C@@H](C)CO)C[C@H]1C	i
COC(=O)c1ccc(NC(=O)CSc2nc3ccccc3c(=O)n2-c2ccc(Cl)cc2)cc1	i
COC(=O)c1ccc(OC(=O)CS(=O)c2ccc(C(F)(F)F)cc2[N+](=O)[O-])cc1 (stereo not given)	i
O=C(Nc1ccccc1-c1nc2ccccc2s1)c1ccc(-c2ccccc2[N+](=O)[O-])o1	i
CC1(C)Cc2c(sc3nc(SCc4ccccc4)nc(NCc4ccco4)c23)CO1	i
Cn1c2ccccc2c2nnc(SCCN3CCCCC3)nc21	+
CCn1c2ccccc2c2nnc(SCC(N)=O)nc21	i
CNC[C@H]1OCCCC[C@@H](C)Oc2ccc(NS(=O)(=O)c3cccs3)cc2C(=O)N([C@H](C)CO)C[C@H]1C	i
Cc1cc(=O)n2c3ccccc3n(CC(O)Cn3ccnc3)c2c1C#N (stereo not given)	i
Cc1ccc(C(=O)C2C(=O)C(=O)N(Cc3cccnc3)C2c2cccc(Oc3ccccc3)c2)o1 (stereo not given)	i
CN(CC(=O)Nc1ccc(Cl)c(C(F)(F)F)c1)S(=O)(=O)c1ccc(F)cc1	i
COc1ccc(NC(=O)C(C)Oc2ccccc2)c([N+](=O)[O-])c1 (stereo not given)	i
COc1ccc(C)cc1NC(=O)CN(c1ccc(F)c(Cl)c1)S(C)(=O)=O	i
COc1ccc(S(=O)(=O)NCc2ccccc2)cc1-c1nnc2c3ccccc3c(C)nn12	i
C[C@H](CO)N1C[C@H](C)[C@@H](CN(C)Cc2ccccc2)Oc2ccc(NS(C)(=O)=O)cc2C1=O	+
COC(=O)c1c2oc(c1C(=O)OC)C(=O)N(C)Cc1cn(nn1)C[C@@H](C)NC(=O)N[C@H](CO)CC2	i
COCCOC(=O)N1C(=O)[C@@]2(c3cc(C#CCNC(N)=O)ccc31)[C@H](c1ccccc1OCCO)N1[C@H](c3ccccc3)[C@H](c3ccccc3)OC(=O)[C@H]1[C@@H]2C(N)=O	i
COc1ccc(N(CC(=O)Nc2cccc(Br)c2)S(C)(=O)=O)cc1	i
